Screens deposited in PubChem BioAssay by Sanford-Burnham Center for Chemical Genomics.
Only some compounds are listed: those with a hit (about 31% of all), similar ones and a draw of the others.
CYP2C19 inh: blockers of cytochrome P450 2C19 activity – biochemical, luminescence, ADME assay, primary screen | 96,000 compounds, 21% hits | AID 778, 2007 | inhibition, % at 5 µM | CYP2C19 Supersomes, luciferin-H EGE luminescence, 30 min;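 active means CYP2C19 inhibition above a set limit at 5 µM in the primary screen, cut at about 50% in these data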;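 further: plate controls were negative control wells for no effect and 2.5 mM tranylcypromine positive control for full effect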
Target sequence (P33261 whole entry, looked up): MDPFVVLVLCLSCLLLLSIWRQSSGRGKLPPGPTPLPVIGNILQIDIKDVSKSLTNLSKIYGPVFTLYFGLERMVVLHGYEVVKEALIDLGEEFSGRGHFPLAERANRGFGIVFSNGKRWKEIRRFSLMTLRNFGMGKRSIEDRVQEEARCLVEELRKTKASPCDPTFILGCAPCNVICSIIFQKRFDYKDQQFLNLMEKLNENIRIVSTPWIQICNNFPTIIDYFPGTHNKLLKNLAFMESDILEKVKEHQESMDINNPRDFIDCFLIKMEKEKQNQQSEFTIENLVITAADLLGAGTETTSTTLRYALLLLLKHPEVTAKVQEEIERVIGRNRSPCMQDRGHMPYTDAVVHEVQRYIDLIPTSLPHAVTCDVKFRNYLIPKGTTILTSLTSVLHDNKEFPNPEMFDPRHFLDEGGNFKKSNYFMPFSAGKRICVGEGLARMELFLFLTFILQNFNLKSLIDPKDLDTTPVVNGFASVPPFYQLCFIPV
CYP2C19 act: human CYP2C19 activators, primary screen, biochemical, luminescence | Cytochrome P450 2C19 (Homo sapiens), P33261 | recombinant CYP2C19, luciferin-H EGE luminescence; stronger effect = higher value; 0 = fully inhibited enzyme, 1 = untreated enzyme | activation factor at 5 µM | 96,000 tested, under 10 active;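 active means activation factor of at least 2 at 5 µM in the primary screen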;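 further: 0 = wells with 2.5 mM tranylcypromine and 1 = vehicle-only wells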
CYP2C9 inh: blockers of cytochrome P450 2C9 activity – biochemical, luminescence, ADME assay, primary screen; 96,000 compounds, 20% hits; P11712; inhibition, % at 5 µM; AID 777, 2007; CYP2C9 Supersomes, luciferin-H conversion;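 active means blocking of liver enzyme CYP2C9 beyond about 50% at 5 µM, limit read from the data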
CYP2C9 activ: human CYP2C9 activators, primary screen, biochemical, luminescence; Cytochrome P450 2C9 (Homo sapiens), P11712; recombinant CYP2C9, luciferin-H conversion; stronger effect = higher value; factor 1 = untreated enzyme, 0 = blocked; activation factor at 5 µM; 96,000 compounds, 1.4% hits; AID 1024, 2008;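 active means activation factor of 2 or more for CYP2C9 at a 5 µM dose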;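 further: 0 = sulfaphenazole-blocked wells and 1 = vehicle-only wells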
PLAP activator: PLAP enzyme activators, biochemical, luminescence, HTS | activation fold at 20 µM | 96,000 compounds, 1.2% hits | Alkaline phosphatase, placental type (Homo sapiens), P05187 | purified PLAP enzyme, luminescent substrate read-out; stronger effect = higher value | AID 696, 2007; in the data active means activation fold above about 2
Starred values were filed as active, the others as inactive.

SMILES	CYP2C19 inh	CYP2C19 act	CYP2C9 inh	CYP2C9 activ	PLAP activator
COC(=O)CC/C(O)=C1\C(=O)CC(C)(C)CC1=Nc1ccccc1OC	31.5	0.7	13.5	0.9	1.1
COc1ccc(-n2c(C)c3c(OC)cccc(=O)c3c2C)cc1	81.3*	0.2	58.2*	0.4	0.9
N#Cc1c2n(c3c(=O)n(Cc4ccccc4)cnc13)CCCC2	97.7*	0	81.9*	0.2	1.1
C=CCOc1cccc(C2C(C(=O)c3ccco3)=C(O)C(=O)N2Cc2ccncc2)c1 (stereo not given)	25.5	0.7	83.9*	0.2	1.1
CCN(CC)CCN1C(=O)C(=O)/C(=C(/O)c2ccc(OC)cc2)C1c1cccs1 (stereo not given)	-12.0	1.1	-29.3	1.3	1.4
Cc1ccccc1OCC(=O)N/N=C/c1cccn1C	29.0	0.7	-3.5	1	0.9
CCC(NC(=S)NCc1ccccc1)C(=O)O (stereo not given)	54.5*	0.5	11.9	0.9	1.3
CCOC(=O)N1CCN(S(=O)(=O)c2ccc3[nH]c(=O)sc3c2)CC1	19.6	0.8	-20.8	1.2	0.8
COc1ccccc1NC(=O)C(=O)N1N=C(C(C)C)CC1(O)C(F)(F)F (stereo not given)	12.1	0.9	-6.2	1.1	1.2
O=C(OCC(=O)N(C1CCCCC1)C1CCCCC1)c1ccncc1	99.4*	0	65.1*	0.3	1.7
Cc1ccc(-n2nnnc2SCC(=O)NNC(=O)c2ccco2)cc1C	-2.2	1	-95.1	2*	2.3*
Cc1ccc(S(=O)(=O)c2c(C)cc(C)nc2Cl)c(C)c1	99.7*	0	-84.9	1.8	1.1
CCC1CCCCN1C(=O)Cn1c(=O)oc2ccccc21 (stereo not given)	83.3*	0.2	12.3	0.9	0.9
CNC(=O)C(=O)NCCc1ccc(Cl)cc1	48.4	0.5	3.4	1	0.9
CCOC(=O)N1CCN(S(=O)(=O)c2ccc(C(=O)Nc3nc4ccccc4s3)cc2)CC1	1.5	1	45.0	0.6	1
CC(C)Cc1ccc(C(C)C(=O)N2CCOCC2)cc1 (stereo not given)	21.4	0.8	66.3*	0.3	1
Cc1ccccc1Nc1nc(-c2sc(NC(=O)c3cccc(Cl)c3)nc2C)cs1	39.8	0.6	31.6	0.7	1.2
Cc1noc(C)c1C(=O)Nc1ccc(F)c(F)c1	37.1	0.6	10.4	0.9	1
CCn1c(SCC(=O)NCCc2ccccc2)nnc1-c1cccs1	32.4	0.7	32.0	0.7	0.9
CCC(=O)N(Cc1cc2cc(OC)ccc2[nH]c1=O)c1cccc(C)c1	-9.9	1.1	-6.4	1.1	1
Clc1cccc(Cl)c1-c1nnc2ccc(N3CCOCC3)nn12	52.1*	0.5	67.8*	0.3	1.1
COc1cccc(NC(=O)CSc2nc3c(c(-c4ccco4)c2C#N)CCCC3)c1	11.9	0.9	52.8*	0.5	0.9
CN(c1ccc(C(=O)NCc2ccc3c(c2)OCO3)cc1)S(C)(=O)=O	-17.8	1.2	-13.0	1.1	0.9
CCc1ccc(CNCCNCC(C)O)cc1 (stereo not given)	-0.3	1	1.7	1	0.9
O=C(Nc1cccc2nsnc12)C1CC(=O)N(c2ccccc2)C1 (stereo not given)	81.5*	0.2	74.3*	0.3	1.3
SMILES	CYP2C19 inh	CYP2C19 act	CYP2C9 inh	CYP2C9 activ	PLAP activator
COc1cc2c(cc1OC)C(c1cccc(OC)c1OC)CC(=O)N2 (stereo not given)	18.5	0.8	32.2	0.7	1
CC1CCCC(C)N1C(=O)CSc1nnc(C2CCCCC2)o1 (stereo not given)	58.7*	0.4	12.1	0.9	1.8
CC(C)(C)n1nc2c(c1NC(=O)c1ccc(Br)o1)CS(=O)C2 (stereo not given)	5.4	0.9	10.0	0.9	0.7
CCN(CC)CCCN(C(C)=O)c1nc(-c2cc(OC)ccc2OC)cs1	34.3	0.7	6.0	0.9	1.5
CCOc1cc(C2C(C#N)=C(N)Oc3n[nH]c(C)c32)ccc1OCCN1CCOCC1 (stereo not given)	3.1	1	0.2	1	1.6
CSc1ccccc1NC(=O)c1cc(-c2cccs2)on1	7.5	0.9	-165.1	2.7*	1.1
COC(=O)c1ccc(NC(=O)Cn2nc(SC)n(N)c2=S)cc1	22.8	0.8	7.5	0.9	0.9
Cc1cc(N2CCN(c3ccccc3)CC2)n2c(n1)nc1ccccc12	49.8	0.5	67.1*	0.3	1.3
CC1(C)C(=O)Nc2ccccc2N1C(=O)CN1C(=O)c2ccccc2C1=O	-5.1	1.1	11.1	0.9	0.9
Cc1cccc(OCCCc2c(C)n[nH]c2C)c1	92.5*	0.1	56.6*	0.4	1.7
COc1ccc(S(=O)(=O)N2CC3CCCN3c3cc(C(F)(F)F)ccc32)cc1 (stereo not given)	92.3*	0.1	-29.5	1.3	0.8
COc1ccccc1N1CCN(CC(O)c2ccc3cc[nH]c3c2)CC1 (stereo not given)	26.4	0.7	7.1	0.9	0.9
CCCCNC(=O)N1CCOCCOCCN(C(=O)NCCCC)CCOCCOCC1	-7.3	1.1	-14.2	1.1	1.5
O=C1OC(c2ccc(Cl)cc2)/C(=C(/O)c2ccccc2)C1=O (stereo not given)	-6.6	1.1	53.2*	0.5	1.1
CCc1ccc(C(=O)NCC2COc3ccccc3O2)o1 (stereo not given)	91.8*	0.1	58.0*	0.4	1.5
CCc1ccc(OCc2nc(-c3ccccn3)no2)c(Br)c1	94.8*	0.1	73.9*	0.3	1.4
CCOc1ccc(-c2nc(N)ncc2Oc2ccccc2Br)c(O)c1	16.7	0.8	6.1	0.9	0.9
CCOc1ccccc1Nc1nnc(Cc2ccccc2Cl)c(=O)[nH]1	28.0	0.7	40.3	0.6	1.2
Cc1cccc(N(C(=O)CNC(=O)c2ccco2)C(C(=O)NC2CCCC2)c2cccnc2)c1 (stereo not given)	-6.2	1.1	-4.9	1	1.3
COc1ccc(-c2cc(C(=O)Nc3ccccc3SC)no2)cc1	0.9	1	-26.9	1.3	0.8
O=C(Nc1cccc(C(F)(F)F)c1)c1cccnc1N1CCCC1	47.5	0.5	-239.1	3.4*	0.8
COC(=O)c1cc(Br)c(=O)n(CCC2=CCCCC2)c1	96.3*	0	84.6*	0.2	0.8
